Source: PubChem (The Scripps Research Institute Molecular Screening Center)
MITF primary: human MITF inhibition, primary screen; O75030; AlphaScreen MITF homodimerization, bead proximity signal; inhibition, % at 2.6 µM; hit rate 0.91% among 650,000; AID 1259374; in the data active = inhibition above about 50%
GPR151 activ: human GPR151 activation; AID 1508602; Q8TDV0; activation, % at 11.2 µM; hit rate 1% among 650,000; PathHunter beta-arrestin GPR151 cells, luminescence; in the data active = activation above about 4.9%
FBW7 activator: human FBW7 E3 ligase activation, primary screen; Q969H0; AlphaScreen FBW7–phospho-cyclin E peptide binding, activator screen; normalized activity (activation), % at 26.1 µM; hit rate 0.13% among 650,000; in the data active = normalized activity above about 1.9%;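 also: purified mutant Fbw7 with reduced substrate affinity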
TEAD-YAP inh: TEAD-YAP interaction inhibition | hit rate 1.4% among 640,000 | HEK-TIYL cells, TEAD-Gal4/YAP UAS-luciferase luminescence | inhibition, % at 9.12 µM | AID 1259422; in the data active = inhibition above about 32%
A number is an active result; 0 = inactive. A selection: hits, their analogues and other compounds. The true share with any hit is near 3.5%.

SMILES | MITF primary | GPR151 activ | FBW7 activator | TEAD-YAP inh
CCOC(=O)CSc1nc2sc3c(c2c(=O)n1C1CCCCC1)CCN(C)C3 | 0 | 0 | 2.3 | 0
c1ccc2sc(Nc3ccnc(Nc4ccc(N5CCOCC5)cc4)c3)nc2c1 | 0 | 0 | 0 | 0
CCOc1ccc(NC(=S)c2ccccn2)cc1 | 0 | 0 | 0 | 74.8
Cc1nc2ncccn2c1-c1csc(Nc2ccc(Cl)cc2)n1 | 0 | 0 | 0 | 54
COc1ccc2nc3oc(C(=O)N4CCOCC4)cc3cc2c1 | 0 | 0 | 0 | 64.3
Cc1ccc(NC(=O)c2ccc(CNc3c(N4CCCCC4)c(=O)c3=O)cc2)cc1 | 0 | 0 | 0 | 0
O=C(CSc1ccccc1)N1CCN(c2nc3ccccc3s2)CC1 | 0 | 0 | 0 | 38
COC(CNS(=O)(=O)c1ccc(Oc2ccc(S(=O)(=O)NCC(OC)OC)cc2)cc1)OC | 0 | 0 | 0 | 49
CCOC(=O)c1ccc(NC(=S)N2CCN(C(=O)OCC)CC2)cc1 | 0 | 0 | 0 | 0
O=C1N[C@H](Cc2ccc(O)cc2)C(=O)N2CCN(Cc3ccccc3Cl)C[C@H]12 | 0 | 0 | 0 | 0
CSc1ccccc1N1C(=O)CN(C(=O)c2ccc(C(C)=O)s2)CC1C (stereo not given) | 0 | 0 | 0 | 0
CN(C)CCNC(=O)c1ccc(-c2ccccc2)cc1 | 0 | 0 | 0 | 35.0
N#Cc1cc2cc3c(cc2nc1SCC(=O)NCc1ccccc1)OCCO3 | 0 | 0 | 0 | 36.2
CC1Sc2cc(S(=O)(=O)NC3CCN(Cc4ccccc4)CC3)ccc2NC1=O (stereo not given) | 0 | 0 | 0 | 0
CCN(CC)c1ccc(N/C(N)=N/c2nc(C)cc(C)n2)cc1 (tested in a mixture with another compound) | 0 | 0 | 0 | 57.6
COc1cc(-c2cccc3cnc(Nc4ccc(-n5cnc(C)n5)cc4)nc23)ccn1 | 0 | 0 | 0 | 0
CNC(=O)c1cc2cc(Br)ccc2oc1=O | 0 | 0 | 0 | 0
CC(C)(C)OC(=O)N/N=C\c1ccc(OC(=O)c2ccco2)cc1 | 0 | 0 | 0 | 59
Cc1nc(NC(=S)NC(=O)c2ccccc2)sc1C(C)(C)C | 0 | 0 | 0 | 37
CCN1C(=O)c2ccc(C(=O)Nc3cc(C(=O)O)cc(C(=O)O)c3)cc2C1=O | 0 | 0 | 0 | 0
c1ccc2[nH]c(CNc3nc(Nc4cnccn4)nc4c3ncn4-c3ccsc3)nc2c1 | 0 | 0 | 0 | 71
NC(=O)c1c(NC(=O)c2ccccc2Cl)sc2c1CCCC2 | 0 | 0 | 0 | 0
Cc1ccc(CN2CCN(c3ccccn3)CC2)cc1 | 0 | 0 | 0 | 0
CC(C)(C)NC(=O)COc1ccccc1[N+](=O)[O-] | 0 | 0 | 0 | 0
CC(=O)Nc1ccc(OCCC[n+]2ccccc2)cc1 | 0 | 0 | 1.9 | 0
SMILES | MITF primary | GPR151 activ | FBW7 activator | TEAD-YAP inh
COc1cccc(-c2nc3cc(N)ccc3o2)c1 | 0 | 0 | 0 | 49.2
C=CCN=C(CC)C1=C(O)CC(C)(C)CC1=O | 0 | 0 | 0 | 0
COc1ccc(-c2nc(NCc3cccnc3)c3ncn(Cc4ccc(C(F)(F)F)cc4)c3n2)cc1 | 0 | 0 | 0 | 0
COc1ccccc1-c1cnn2c(N3CCC[C@H]3CO)ccnc12 | 0 | 0 | 0 | 0
CCOC(=O)c1ccc(-n2c(=S)sc3c2nc(SCC(=O)NCc2ccco2)n2c4ccccc4nc32)cc1 | 0 | 0 | 0 | 0
Cc1cc(C)c(NC(=O)CC(=O)Nc2c(C)cc(C)cc2C)c(C)c1 | 0 | 0 | 0 | 0
O=C1C2C3C=CC(C3)C2C(=O)N1c1ccc(Cl)cc1 (stereo not given) | 0 | 0 | 0 | 0
Cc1nn(CC(O)Cn2c3ccc(Br)cc3c3cc(Br)ccc32)c(C)c1Br (stereo not given) | 0 | 0 | 0 | 0
CC1CCN(C(=O)Nc2ccc(Cl)cc2)CC1 | 0 | 0 | 0 | 0
O=C(Nc1ccc(C23CC4CC(CC(c5ccccc5)(C4)C2)C3)cc1)c1cc([N+](=O)[O-])ccc1Cl | 0 | 0 | 0 | 59
CCCNc1nc(N2CCCC2CO)nc2c1ncn2-c1ccccc1 (stereo not given) | 0 | 0 | 0 | 36.7
CCN(CC)c1ccc(C2CC(c3ccc(C)cc3)=NN2C(=O)CCC(=O)O)cc1 (stereo not given) | 0 | 0 | 0 | 46.3
CC1CCCN(c2cc(NCC(=O)O)c3c4c(onc24)-c2ccccc2C3=O)C1 (stereo not given) | 58.8 | 0 | 0 | 67.4
O=C(Nc1ccc(Nc2cc(-n3ccnc3)ncn2)cc1)c1cccc2ccccc12 | 0 | 0 | 0 | 33.8
